# Assay outcomes as filed in PubChem BioAssay.
# An excerpt weighted towards active compounds, which were near 2.2% of everything screened.
# HIF act – HIF pathway transcriptional activation; U2OS HRE-luciferase reporter, luminescence; normalized: DMSO 0%, desferrioxamine 100%; activation, % at 7.5 µM (by protocol); hit rate 0.32% among 300,000;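 active = mean activation of at least 10% of the iron chelator positive control signal, with at least half of replicates also reaching 10%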
# SMARCA2 activ – SMARCA2 function activation, primary screen | MG213 cells, MMTV-luciferase reporter, dexamethasone, overnight | activation, % at 9.1 µM | hit rate 1% among 370,000; in the data active = activation above about 7.8%;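 note: 0% = vehicle wells and 100% = reference activator wells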
# GalR3 antagonist – antagonists of human GalR3. HEK293 GalR3-CNG cAMP membrane potential fluorescence; galR3 body fused to GalR1 C-terminus. inhibition, % at 3 µM. O60755. hit rate 0.44% among 360,000;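 active = inhibition above the screen-wide average plus 3 SD, cut at about 13% in these data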;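 note: forskolin and galanin both at EC90 stimulate the cells; cAMP rise reported by CNG channel membrane potential dye signal; 0% = forskolin plus galanin with DMSO and 100% = forskolin alone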
# Target sequence (O60755 1-299 limits assumed): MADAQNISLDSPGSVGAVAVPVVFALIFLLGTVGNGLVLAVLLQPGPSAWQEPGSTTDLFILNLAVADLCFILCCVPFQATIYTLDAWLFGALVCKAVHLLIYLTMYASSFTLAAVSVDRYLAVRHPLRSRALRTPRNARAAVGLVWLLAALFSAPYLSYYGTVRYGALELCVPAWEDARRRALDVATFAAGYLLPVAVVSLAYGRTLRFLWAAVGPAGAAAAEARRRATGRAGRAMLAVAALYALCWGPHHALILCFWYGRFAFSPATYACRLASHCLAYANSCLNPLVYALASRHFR
# GAA850 FXN act – activators of GAA850 frataxin (FXN) promoter; hit rate 0.56% among 360,000; HEK293 lucGAA850 FXN promoter luciferase reporter, 24 h; percent of 10 µM SAHA response; activation, % at 6 µM; AID 540364;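 active = activation above the average of all compounds screened plus 3 SD, cutoff fixed separately per campaign, cut at about 7.5% in these data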;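 note: 0% = DMSO wells and 100% = 10 µM SAHA wells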
# Hsp70 activator – Hsp70 transcriptional activation, primary screen; hit rate 0.04% among 200,000; activation, % at 10 µM; HeLa Hsp70 promoter luciferase reporter, luminescence; scaled: vehicle 0, proteasome-inhibitor control 100%;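 active = activation above the mean across all tested compounds plus 3 SD, cutoff set per campaign, cut at about 5.5% in these data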;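 note: 100% = MG132 at 30 µM as the positive control and 0% = DMSO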
# SMARCA2 act conf – SMARCA2 activation, confirmation screen; shares compounds with SMARCA2 activ; MG213 cells, MMTV-luciferase with dexamethasone, luminescence, overnight; MG213 cells expressing E1A, Rb sequestered; DMSO wells 0%, reference activator 100%; activation, % at 9.1 µM; hit rate 30% among 3,500; AID 652260;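 active = activation above its plate's cutoff, the mean activation of tested wells plus 3 SD, cut at about 7.9% in these data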
# VP16 Luc act – counter-screen for SMARCA2 activators: GAL4-VP16 luciferase reporter activation; HEK293 GAL4-VP16 pG5luc reporter, luciferase luminescence; scaled: DMSO wells 0%, SAHA wells 100%; shares compounds with SMARCA2 activ; hit rate 41% among 3,500; activation, % at 9.1 µM; AID 686939;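 active = activation above the solvent-only control well mean plus 3 SD, averaged across control plates, cut at about 5.2% in these data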
# An asterisk follows results filed as active; ? = inconclusive; . = no result shown.
SMILES,HIF act,SMARCA2 activ,GalR3 antagonist,GAA850 FXN act,Hsp70 activator,SMARCA2 act conf,VP16 Luc act
O=C(N/N=C/c1cccc(F)c1)c1csc2c1CCCC2,2,5,2,5,0,.,.
COc1cc(Nc2c3ccccc3nc3ccccc23)cc(OC)c1OC,-3,8.2*,-11,-2,.,31*,1
CC(C#N)(Cc1ccccc1)Nc1ccccc1 (stereo not given),0,10*,3,1,.,-2,-1
CN1CCc2c(sc3c2C(=O)NC(c2cccc(OC(=O)c4cccs4)c2)N3)C1 (stereo not given),1,14*,-2,5,0,2,11*
COc1cccc(C2CC=C(C(=O)O)CN2S(=O)(=O)c2ccc(C)cc2)c1 (stereo not given),.,-1,.,.,.,.,.
CCN1CCN(CCOc2cccc(Oc3ccccc3)c2)CC1,0,8.0*,-7,1,0,-3,1
CC(C)CSc1nnc(-c2ccco2)n1C,.,8.4*,.,.,.,8.9*,2
C/C(=N\NC(N)=S)c1ccccc1,0,8.0*,-8,1,.,0,0
Cn1c(/C=C/c2ccc(Cl)cc2)nc2ccccc2c1=O,-11,8.7*,-1,7,.,4,6.1*
COc1ccc(OC)c(/C=C/C(=O)Nc2ccc3c(c2)CCC3)c1,0,2,0,4,0,.,.
O=C(NN/C(=N/S(=O)(=O)c1ccc(Cl)cc1)c1ccccc1)c1cccc(Cl)c1,2,10.0*,-6,3,.,10*,12*
O=c1c2ccccc2nnn1Cc1ccco1,.,-2,-6,.,.,.,.
CCOc1ccc(C(C)=O)cc1CN1C(=O)NC2(CCCCCC2)C1=O,-46,-4,-9,5,.,.,.
CCN(CC)C(=O)CC[C@H]1CC[C@]2(CCCN(S(=O)(=O)c3ccccc3)C2)O1,.,-3,.,.,.,.,.
COc1ccc2c(c1)[nH]c1c(=O)n(Cc3ccncc3)cnc12,1,8.6*,-5,4,.,3,1
O=C(Nc1ccc(CCC(=O)N2CCCC2)cc1)c1ncn[nH]1,0,8.2*,-4,1,0,-5,2
COc1ccc(S[C@]2(C(=O)N3CCOCC3)CC(=O)N[C@@H]2c2ccc(OC)cc2)cc1,.,-1,.,.,.,.,.
Nc1cc2c3c(cccc3c1)C(=O)N(CCN1CCCC1)C2=O,?,20*,-5,2,.,30*,3
Cc1ccc(S(=O)(=O)/N=C(/NNC(=O)c2cccc(Cl)c2)c2ccccc2)cc1,2,5,-8,6,.,.,.
Cc1ccc(C(=O)COc2cc(C)nc3nncn23)cc1,-1,11*,-4,1,.,-2,2
COc1ccc(C(=O)Nc2ccc3c(c2)OCCO3)c(OC)c1,.,14*,-2,4,.,7,14*
COC(=O)C(=O)Nc1nnc(COc2ccccc2)s1,-11,-2,-3,1,0,.,.
COc1ccc(CCNC(=O)C(=O)NCC2OCCN2S(=O)(=O)c2cc(F)ccc2F)cc1OC (stereo not given),0,-2,.,0,.,.,.
COc1ccccc1/C=C/C(=O)OCC(=O)Nc1ccc(Cl)cn1,0,8.9*,-8,0,.,11*,1
CC(NC(=O)CCC(=O)c1cccs1)c1ccccc1 (stereo not given),0,0,-2,-2,.,.,.
SMILES,HIF act,SMARCA2 activ,GalR3 antagonist,GAA850 FXN act,Hsp70 activator,SMARCA2 act conf,VP16 Luc act
COc1ccc(-c2cc(C(=O)N(C3CCCCC3)C3CCCCC3)no2)cc1,.,0,.,.,.,.,.
Cc1ccc(NC(=O)OCCCN2C(=O)CCC23CCC(C)CC3)cc1C (stereo not given),.,-4,.,.,.,.,.
N#C/C(=C\C=C\c1ccccc1)c1nc(-c2ccc3c(c2)OCO3)cs1,0,9.8*,2,0,0,1,-1
CCOC(=O)c1ccc(N=c2sc(C(=O)OC)cc(=O)n2CCCN2CCOCC2)cc1,0,-2,.,1,0,.,.
Cc1cc(Oc2cccnc2)ccc1NC(=O)Cc1c(C)[nH]c2ccccc12,.,-2,-7,.,.,.,.
Cc1nn(-c2ccccc2)c2sc(C(=O)NCCc3ccc(Cl)cc3)cc12,.,-6,.,.,.,.,.
Cc1cc(Cl)c2oc(C(=O)N3CCN(c4cccc(C)n4)CC3)c(C)c2c1,3,11*,-9,1,.,7,15*
O=S(=O)(/N=C(/NC(=S)Nc1ccccc1)c1ccccc1)c1ccc(Cl)cc1,2,8.8*,-10,7,.,9.2*,6.4*
CCCCNC(=O)NCCCN1CCN(c2ccc(F)cc2)CC1,.,-4,.,.,.,.,.
CC(=O)Nc1nnc(COc2ccccc2)s1,1,8.4*,-2,4,0,4,3
O=C(N[C@H](C(=O)N1CCC[C@H]1C(=O)NCCc1ccccc1Cl)c1ccccc1)c1cccs1,.,1,-4,.,.,.,.
O=C(NNC(=O)c1cccs1)c1ccncc1,0,-3,7,4,1,.,.
O=C(CCCCCN1C(=O)C2C3C=CC(C3)C2C1=O)Nc1ccc2ncccc2c1 (stereo not given),.,0,.,.,.,.,.
COc1cccc2c1C(=O)c1c(O)c3c(c(O)c1C2=O)C[C@@](O)(C(=O)CO)C[C@@H]3O[C@H]1C[C@H](N)[C@@H](O)[C@H](C)O1,-3,.,.,-7,.,.,.
CN(C)c1cccc(C(=O)Nc2cccc(S(=O)(=O)NC3=NCCC3)c2)c1,2,8.3*,0,3,.,15*,5.3*
CCOc1ccc(N(CC(=O)Nc2c(C)n(C)n(-c3ccccc3)c2=O)S(=O)(=O)c2cccc3cccnc23)cc1,.,-2,.,.,.,.,.
O=[N+]([O-])c1cccc(/C([O-])=C(/C(=S)Nc2ccccc2)[n+]2ccccc2)c1,1,8.5*,-4,4,0,0,6.3*
COc1ccc(CNCCC2(Cc3ccccc3)CC(C)N(C)CC2C)cc1OC (stereo not given),1,8.3*,-5,-2,0,5,2
CC/S(=N\S(=O)(=O)c1ccc(C)cc1)c1ccccc1 (stereo not given),.,8.1*,-2,1,.,-4,-1
CCOc1ccc(OCc2ccc(C(=O)Nc3ccc(Cl)cn3)o2)cc1,1,10*,1,0,0,4,3
CCN(CC)CCN(C(=O)CCS(=O)(=O)c1ccccc1)c1nc2cc(OC)c(OC)cc2s1,-1,8.7*,-5,-1,.,-4,1
CCC(C)(C(=O)NC1CCCCC1)N(Cc1ccco1)C(=O)CC1NC(=O)NC1=O (stereo not given),0,8.4*,-4,2,0,-3,0
Cc1ccccc1S(=O)(=O)N1CCCc2nc(C)c(C)cc21,.,-6,-7,.,.,.,.
Cc1ccc2nc(-c3ccc(N4C(=O)CC(N5CCN(CCO)CC5)C4=O)cc3)sc2c1 (stereo not given),.,8.6*,-4,4,0,6,5
